# Measurements reported in ChEMBL document CHEMBL1201862, “PubChem BioAssay data set” (2004).
# Among all 400,000 compounds or so, about 2,100 (0.53%) were called active. Inconclusive results (about 14%) are left out. How the calls were made is not given here. The full list was thinned out, with actives kept by preference.
# Molecular target: Ataxin-2 (Homo sapiens) (UniProt Q99700)
# Assay: qHTS for Inhibitors of ATXN expression.
# Type: functional
# Chain of Ataxin-2 (Homo sapiens) (Q99700 whole entry): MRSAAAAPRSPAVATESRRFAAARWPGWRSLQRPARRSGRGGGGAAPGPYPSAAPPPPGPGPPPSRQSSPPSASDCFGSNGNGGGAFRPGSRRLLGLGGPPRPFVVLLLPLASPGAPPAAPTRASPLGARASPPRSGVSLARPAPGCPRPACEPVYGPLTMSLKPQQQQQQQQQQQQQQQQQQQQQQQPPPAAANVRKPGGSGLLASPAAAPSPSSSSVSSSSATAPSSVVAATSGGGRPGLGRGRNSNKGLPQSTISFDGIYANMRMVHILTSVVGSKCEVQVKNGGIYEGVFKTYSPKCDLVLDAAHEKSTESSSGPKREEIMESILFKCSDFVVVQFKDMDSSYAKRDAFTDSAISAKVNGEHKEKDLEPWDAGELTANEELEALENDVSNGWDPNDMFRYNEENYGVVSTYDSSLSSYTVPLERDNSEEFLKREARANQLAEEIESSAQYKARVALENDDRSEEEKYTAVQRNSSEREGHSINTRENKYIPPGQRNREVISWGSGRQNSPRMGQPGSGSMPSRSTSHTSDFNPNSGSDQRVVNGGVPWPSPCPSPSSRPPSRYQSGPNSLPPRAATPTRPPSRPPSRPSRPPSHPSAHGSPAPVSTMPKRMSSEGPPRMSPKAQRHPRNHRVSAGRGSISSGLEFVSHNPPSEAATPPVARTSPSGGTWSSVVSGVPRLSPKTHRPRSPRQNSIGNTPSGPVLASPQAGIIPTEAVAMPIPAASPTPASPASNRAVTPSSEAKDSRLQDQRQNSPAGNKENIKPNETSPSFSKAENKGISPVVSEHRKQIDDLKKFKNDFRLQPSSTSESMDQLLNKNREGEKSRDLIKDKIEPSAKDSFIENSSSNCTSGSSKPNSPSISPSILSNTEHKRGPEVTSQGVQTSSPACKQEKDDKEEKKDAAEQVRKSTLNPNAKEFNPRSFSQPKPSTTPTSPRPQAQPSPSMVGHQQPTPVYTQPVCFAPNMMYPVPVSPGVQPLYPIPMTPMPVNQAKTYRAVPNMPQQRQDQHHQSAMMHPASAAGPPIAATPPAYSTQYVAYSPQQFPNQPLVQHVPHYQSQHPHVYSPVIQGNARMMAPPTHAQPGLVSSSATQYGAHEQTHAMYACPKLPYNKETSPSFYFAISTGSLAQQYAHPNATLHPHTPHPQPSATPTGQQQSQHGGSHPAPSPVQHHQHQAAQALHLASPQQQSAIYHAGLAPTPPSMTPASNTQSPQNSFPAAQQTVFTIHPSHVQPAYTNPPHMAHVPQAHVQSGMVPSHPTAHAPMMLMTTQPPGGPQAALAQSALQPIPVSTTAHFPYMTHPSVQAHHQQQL
row,Structure (SMILES),Potency
1,COc1cc(Br)c(/C=C/c2ccc3cccc(O)c3n2)cc1OC,25.1 µM (active)
2,COCCNc1oc(/C=C/c2ccccc2)nc1C#N,inactive
3,COc1ccc(/C=N/N(C)C2=NS(=O)(=O)c3ccccc32)cc1,inactive
4,CC(/C=N\NC(=O)Cn1cncn1)=C/c1ccc(C(C)C)cc1,inactive
5,c1ccc(-c2cn3nc(-c4ccccc4)c(-c4ccccc4)nc3n2)cc1,inactive
6,N=c1n(CC(=O)c2ccc(Br)cc2)c2ccccc2n1Cc1ccccc1,31.6 µM (active)
7,COc1ccc(Cl)cc1NC(=O)CN1C(=O)NC(C)(Cc2ccc(OC)c(OC)c2)C1=O (stereo unspecified),inactive
8,CC(C)(C)c1ccc(OCCCC(=O)Nc2cccc(S(=O)(=O)N3CCOCC3)c2)cc1,28.2 µM (active)
9,N=c1oc2cc(O)ccc2cc1C(=O)Nc1ccc(Cl)cc1,inactive
10,O=C(CC(=O)c1c(F)cccc1Cl)c1ccccc1O,inactive
11,CCCCc1c(-c2cccc(OC)c2)ncn1CCc1ccccc1OC,39.8 µM (active)
12,CCOc1cc(/C=C2\COc3ccccc3C2=O)cc(Br)c1OCC(=O)N(C)C,28.2 µM (active)
13,NC(=O)C[n+]1cccc(C(=O)Nc2ccccc2)c1,inactive
14,COc1ccc(C)c2sc(N(CCCN(C)C)C(=O)c3ccc(S(=O)(=O)N4CCc5ccccc5C4)cc3)nc12,22.4 µM (active)
15,COc1ccccc1Nc1nc2cc(C)ccc2cc1C#N,inactive
16,C(=C\c1nccc2c1[nH]c1ccccc12)/c1ccccc1,inactive
17,Cc1cc(-c2nnc(S)n2/N=C/C(Br)=C/c2ccccc2)[nH]n1,14.1 µM (active)
18,CCOC(=O)c1cnc2ccc(C)cc2c1Nc1ccc(N(CC)CC)cc1,28.2 µM (active)
19,CCC(=O)Nc1ccc(NC(=O)CSc2nnnn2Cc2ccccc2)cc1C,inactive
20,Cc1ccccc1Cn1c(CN2CCC(C(=O)NCc3cccnc3)CC2)cc2ccccc21,31.6 µM (active)
21,CCCCCc1cc(=O)oc2c(C(CCN3CCCC(C)C3)c3ccc(N(C)C)cc3)c(OC)cc(OC)c12 (stereo unspecified),22.4 µM (active)
22,CCCCCc1c(-c2ccccc2OC)ncn1CCc1ccccc1OC,31.6 µM (active)
23,CCN1CCC(O)(/C=C/c2ccc(C(C)C)cc2)C(C(=O)/C=C/c2ccc(C(C)C)cc2)C1 (stereo unspecified),25.1 µM (active)

row,Structure (SMILES),Potency
1,O=C(Nc1cccc(-c2cn3c(n2)SCC3)c1)c1ccc2c(c1)OCO2,inactive
2,O=c1cc(C(Cl)(Cl)Cl)oc2c1ccc1ccccc12,35.5 µM (active)
3,c1ccc(Nc2scc(-c3ccccc3)[n+]2Cc2ccco2)cc1,inactive
4,CCc1ccc(C(=O)Cn2ccsc2=N)cc1,inactive
5,Cc1nc2ccccc2c2oc(C(=O)NCC3COc4ccccc4O3)cc12 (stereo unspecified),35.5 µM (active)
6,Cc1cccc(-n2cnc(C(=O)N3CCN(C)CC3)c2)n1,inactive
7,Cc1csc(N=Nc2ccc(N(C)C)cc2)[n+]1[O-],14.1 µM (active)
8,C#CCNC(=O)C(C)c1ncc(C(F)(F)F)cc1Cl (stereo unspecified),inactive
9,COc1ccc2oc(=O)c(-c3cn4ccc(C)cc4n3)cc2c1,inactive
10,CCOC(=O)c1cnc2nc(N3CCOCC3)nn2c1N,inactive
11,CC(=O)c1sc2nsc(SCCN3CCOCC3)c2c1N,inactive
12,CS(=O)(=O)N(Cc1ccccc1)c1ccc(C(=O)Nc2cccc(Cl)c2)cc1,17.8 µM (active)
13,CCNC(=S)N/N=C/c1sc(N2CCCCC2)nc1-c1cccs1,inactive
14,O=C(CCc1ccccc1)NC(c1cccs1)c1cc(Cl)c2cccnc2c1O (stereo unspecified),inactive
15,COc1ccc(CNc2oc(/C=C/c3cccc(OC)c3)nc2C#N)cc1,inactive
16,C/C(=N\NC(=O)CN1CCN(c2ccc(F)cc2)CC1)c1ccco1,inactive
17,CC[C@@H]1C(c2ccccc2)=NN(c2ccc(Br)cc2)[C@H]1C(=O)N1CCOC1=O,inactive
18,COc1ccc(OC)c(Nc2nc(-c3ccccc3O)nc3ccccc23)c1,inactive
19,OCCCc1nc2n(n1)C(c1ccccc1Cl)C=C(c1cccs1)N2 (stereo unspecified),inactive
20,O=C(CN1C(=O)c2cccc3cccc1c23)NC1CCCC1,inactive
21,CCc1nnc(N/C=C2/C(=O)N(c3ccc(Cl)cn3)C(=O)c3ccccc32)s1,inactive
22,CC(=O)c1cc2c(C)cc(=O)oc2cc1O,inactive
23,O=C(NCCC1=CCCCC1)c1coc(=O)c(Br)c1,31.6 µM (active)

row,Structure (SMILES),Potency
1,Cn1c2ccccc2c(=O)c2ccc(Cl)cc21,inactive
2,CN(C(=O)COC(=O)c1cc2ccccc2cc1O)c1ccccc1,inactive
3,CC(C)(C=O)C1=CC(=O)c2ccccc2C1=O,10 µM (active)
4,Cc1ccc(NC(=O)c2cccc(Oc3ccc([N+](=O)[O-])cc3)c2)c(C(=O)O)c1,inactive
5,CCN(CC)c1ccc2cc(-c3nnc(-c4ccncc4)o3)c(=O)oc2c1,inactive
6,COc1ccc(NC(=O)CSCC(=O)NCCc2ccccn2)cc1,inactive
7,OC(C#CCN1CCCC1)(c1ccccc1)c1cccnc1 (stereo unspecified),inactive
8,CC(NC(=O)CNC(=O)C(Cc1ccccc1)NC(=O)OCc1ccccc1)C(N)=O (stereo unspecified),inactive
9,O=C(/C(=C/c1ccc(Cl)cc1)c1nc2ccccc2[nH]1)c1ccccc1,39.8 µM (active)
10,O=C(Cc1cccs1)N1CCN=C1SCc1ccccc1Cl,inactive
11,COc1cccc(NC(=O)CSc2c3c(nc4ccccc24)CCCC3)c1,35.5 µM (active)
12,Cc1cc(C(=O)NCCN2CCOCC2)c2ccccc2n1,inactive
13,FC(F)(F)c1cc(CCN2C(S)=NC[C@@H]2Cc2ccccc2)cc(C(F)(F)F)c1,39.8 µM (active)
14,NS(=O)(=O)c1ccc2nc(NC(=O)c3ccc(Br)o3)sc2c1,inactive
15,O=S(=O)(c1ccc2ccccc2c1)N1CCc2ccccc21,inactive
16,Cc1ccc2[nH]c(CSc3nc(C)cc(C)c3C#N)nc2c1,inactive
17,Cc1ccc(-n2c(C)cc(/C=N/NC(=O)Cn3c4ccccc4c(=O)c4ccccc43)c2C)cc1,inactive
18,Nc1nc(O)c(NC=O)c(Nc2ccc(Cl)cc2)n1,inactive
19,Cc1ccc(S(=O)(=O)NC(C)C(=O)OCC(=O)Nc2sccc2C(N)=O)cc1 (stereo unspecified),inactive
20,CCc1cccc(C)c1NC(=O)CNCc1ccccc1,inactive
21,O=C(c1cccc(Cl)c1)N(Cc1ccco1)C1CCS(=O)(=O)C1 (stereo unspecified),inactive
22,COc1ccc(-c2cc(=O)oc3c(C)c(O)ccc23)cc1,inactive
23,COc1ccc(-c2cn3nc(SCC(=O)NCC4CCCO4)ccc3n2)cc1 (stereo unspecified),inactive

row,Structure (SMILES),Potency
1,O=C(COC(=O)c1cc(S(=O)(=O)N2CCCCC2)ccc1N1CCOCC1)c1ccccc1Cl,inactive
2,O=C(CCl)Nc1cccc(Oc2ccccc2)c1,8.44 µM (active)
3,COc1ccc(CN2COc3ccc4c(C)cc(=O)oc4c3C2)cc1,inactive
4,Fc1ccc2[nH]c3c(N4CCN(Cc5ccc6c(c5)OCO6)CC4)ncnc3c2c1,39.8 µM (active)
5,Cc1c(CCOC(=O)CC23CC4CC(CC(C4)C2)C3)sc[n+]1CC(=O)c1ccccc1,29.9 µM (active)
6,CCOC(=O)C1CCCN(C(=O)c2ccc(Cn3c(=S)[nH]c4cc(C(=O)OC)ccc4c3=O)cc2)C1 (stereo unspecified),inactive
7,O=C1Nc2ccccc2/C1=C/c1c[nH]c(-c2ccccc2)n1,inactive
8,O=C1Nc2ccc(S(=O)(=O)NCCCO)c3cccc1c23,inactive
9,CC(=O)Nc1ccc(OS(=O)(=O)c2cc(Cl)ccc2C)cc1,inactive
10,C1=C(c2ccc(-c3ccccc3)cc2)Nc2ncnn2C1c1ccco1 (stereo unspecified),inactive
11,CCOC(=O)C1=C(CN2CCN(c3ccc(OC)cc3)CC2)NC(=O)NC1c1ccc(Cl)cc1 (stereo unspecified),39.8 µM (active)
12,C=CCn1c(N)c(C(=O)NCC2CCCO2)c2nc3ccccc3nc21 (stereo unspecified),inactive
13,COc1ccc(-c2noc(CSc3nnc(Cc4ccccc4)n3-c3ccc(F)cc3)n2)cc1,39.8 µM (active)
14,N#Cc1cc(-c2ccccc2)[nH]c1-c1nccc2ccccc12,inactive
15,N#Cc1cc2c(nc1SCC(=O)Nc1nccs1)CCCCC2,inactive
16,COC(=O)c1cc2c(ccn2C)n1C,inactive
17,Cc1ccc2c(CN(C)Cc3cccc(Cl)c3)cc(=O)oc2c1C,inactive
18,COC(=O)C1=CN(C(C)C)C=C(C(=O)OC)C1c1cc(Br)c(OC)c(OC)c1,inactive
19,CC1CCN(S(=O)(=O)c2ccc(NC(=O)CN3CCCC3)cc2)CC1,inactive
20,O=[N+]([O-])c1ccc(Nc2ccccc2)c2nonc12,25.1 µM (active)
21,Cc1cccc(C(=O)N2CCC(=O)N([C@H](COCc3ccc(Cl)cc3)Cc3ccccc3)CC2)c1,39.8 µM (active)
22,C/C(=N\NC(=O)C1CC1)c1ccc(OC(F)F)cc1,inactive
23,COc1ccc(CN=C(Nc2ccccc2)SC2CC(=O)NC2=O)cc1 (stereo unspecified),inactive

row,Structure (SMILES),Potency
1,CCCN1C/C(=C/c2cccc([N+](=O)[O-])c2)C(=O)/C(=C/c2cccc([N+](=O)[O-])c2)C1,4.47 µM (active)
2,O=S(=O)(/C=C/c1ccccc1)NCc1ccccc1Cl,inactive
3,N#C/C(=C\c1ccc(N2CCOCC2)o1)C(=O)NCCc1ccccc1,inactive
4,COc1ccc(C(=O)N/N=C/c2cc3ccccc3nc2O)cc1,inactive
5,CC1(C)Cc2c(sc3nc(SCC(=O)O)nc(N)c23)CO1,inactive
6,N#Cc1cccc(-c2csc(C(O)(c3ccccc3)C(F)(F)F)n2)c1 (stereo unspecified),20 µM (active)
7,CCCCN=C(S)NNc1c(Cl)cc(Cl)cc1Cl,inactive
8,COc1cccc(Cc2nc3ccccc3nc2SCC(=O)NCCc2ccccc2)c1,35.5 µM (active)
9,CN(C)CCN/C=C1/C(=O)N(Cc2ccc3c(c2)OCO3)C(=O)c2ccccc21,inactive
10,C=CCN1c2ccccc2Sc2cnccc21,inactive
11,CCOc1ccc(NS(=O)(=O)c2ccc(C(=O)NCC3CCCO3)cc2)cc1 (stereo unspecified),inactive
12,N=c1oc2c3c4c(cc2cc1C(=O)Nc1ccccc1)CCCN4CCC3,inactive
13,COc1ccccc1N1N=C(c2cccs2)CC1c1ccccc1 (stereo unspecified),inactive
14,CCn1c(=N)c(S(=O)(=O)c2ccccc2)cc2c(=O)n3ccccc3nc21,inactive
15,Cc1ccc(C(C)NC(=O)C23CC4CC(CC(C4)C2)C3)cc1 (stereo unspecified),inactive
16,C=CC[C@@H](Cc1ccc(F)cc1)C(=O)OC[C@@H]1CCCN1C(=O)[C@H](CC=C)CC(=O)N[C@H](CO)Cc1ccccc1,39.8 µM (active)
17,O=C(N/N=C/c1cn(Cc2ccccc2)c2ccccc12)c1ccncc1,inactive
18,CCN(CC)S(=O)(=O)c1cc(NC(=O)C2CC(=O)N(Cc3ccccc3)C2)ccc1Cl (stereo unspecified),inactive
19,Cc1cccc(/C=N/c2sc3c(c2C#N)CCN(Cc2ccccc2)C3)c1O,inactive
